Hits are enriched below; roughly 5.9% of the tested compounds scored in any of these assays.
HSF1 inh: HSF1 inhibition | NIH3T3-HGL HSE-luciferase, MG132-induced, luminescence 8 h; active compounds read low | activity change, negative = inhibition, % at 7.5 µM (by protocol) | 300,000 tested, 0.77% active | AID 2098;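 active means more than half of replicate wells show activity change below -50%, luminescence cut by over half; inconclusive means some wells, but at most half, below -50%; inactive means no replicate well below -50%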;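 further: luciferase reports HSF-1 transcriptional activity via heat shock element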
HSF1 activator: increases HSF-1 driven luciferase reporter signal | NIH3T3-HGL HSF-1 luciferase reporter, MG132, 8 h; 100% = twice DMSO control signal | activation, % at 9 µM | 300,000 tested, 1.7% active | AID 504408;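 active means mean replicate activation of at least 50% with a set share of replicates each reaching 50%; inconclusive means only one of those two conditions met; inactive means mean below 50% and too few replicates reaching it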
HSP90 refold inh: HSP90 refolding inhibition in rabbit reticulocyte lysate; luciferase refolding luminescence, 3 h; inhibition, % at 5.6 µM; 290,000 tested, 0.91% active; AID 1789;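 active means inhibition above the screen-wide mean plus 3 SD, computed separately per campaign, cut at about 16% in these data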;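 further: inhibitors lower the luminescence because luciferase stays unfolded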
AHR activator: human AHR activation | P35869 | AHR-responsive luciferase reporter cells, luminescence | activation, % at 5 µM | 320,000 tested, 2.5% active | AID 2796; in the data active means activation above about 47%
DAX1 inh: inhibitors of human orphan nuclear receptor DAX1 (NR0B1); P51843; HEK293 Gal4-DAX1 luciferase reporter, luminescence; inhibition, % at 6.75 µM; 340,000 tested, 0.99% active;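 active means inhibition above the mean over all tested compounds plus 3 SD, cut at about 4.2% in these data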;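 further: inhibition shows as a rise in luminescence from relieved DAX1 repression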
Target sequence (P51843 207-470 limits assumed): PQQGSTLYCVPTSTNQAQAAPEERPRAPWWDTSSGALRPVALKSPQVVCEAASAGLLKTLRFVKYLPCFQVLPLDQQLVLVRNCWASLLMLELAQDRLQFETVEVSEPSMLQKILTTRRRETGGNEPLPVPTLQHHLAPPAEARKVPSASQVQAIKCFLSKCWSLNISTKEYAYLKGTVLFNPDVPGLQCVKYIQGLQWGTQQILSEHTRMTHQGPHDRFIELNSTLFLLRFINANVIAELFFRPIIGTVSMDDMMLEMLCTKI
GAA850 FXN act: activators of GAA850 frataxin (FXN) promoter | 360,000 tested, 0.56% active | AID 540364 | HEK293 lucGAA850 FXN promoter luciferase reporter, 24 h; percent of 10 µM SAHA response | activation, % at 6 µM;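 active means activation above the average of all compounds screened plus 3 SD, cutoff fixed separately per campaign, cut at about 7.5% in these data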
Large screens that a line does not name were inactive.

CC(C)c1nn2c(=O)cc(CSc3ccccc3NC(=O)c3ccccc3F)nc2s1	none
COC(=O)[C@H]1C[C@@]2(O)CN(S(=O)(=O)c3ccc(C)cc3)C[C@@]2(OC(=O)Nc2cccs2)C[C@H]1C(=O)OC	none (no result: HSF1 inh, HSF1 activator, HSP90 refold inh, AHR activator)
O=C(O)CN1C(=O)COc2cc(S(=O)(=O)N3CCCC3)ccc21	DAX1 inh 5.8
Cc1cccc(NC(=O)C(=O)NCCCc2ccccc2)c1	HSF1 activator 83 (no result: DAX1 inh, GAA850 FXN act)
O=C(Nc1ccccc1F)Nc1ccccc1N1CCCCC1	none
O=C1N=C(N2CCOCC2)S/C1=C1\C(=O)N(Cc2ccccc2)c2ccccc21	DAX1 inh 4.4
O=C1CCC(C(=O)Nc2cc(C(F)(F)F)ccc2-n2cncn2)=NN1	none
COc1cccc(/C=N\NC(=O)c2sc(N)nc2C)c1OC	AHR activator 59.7
C=CCc1cccc(CNc2ccc(Br)cc2)c1O	AHR activator 71
O=C(O)c1ccccc1C(=O)c1ccc(Sc2ccc(Cl)cc2)c([N+](=O)[O-])c1	DAX1 inh 8.1
O=C(NCC1CC1)Nc1ccccc1F	none
CC(C)Cc1csc(=S)[nH]1	none (no result: HSF1 inh, HSF1 activator, HSP90 refold inh, AHR activator)
Cc1nc2ccc(S(=O)(=O)Nc3cc(-c4nc5cccnc5s4)ccc3C)cc2s1	AHR activator 53.1
CCCN(CCC)CCCNC(=O)c1cc2c(=O)n(C)c3ccccc3c2n1C	DAX1 inh 7.8
Nc1ccccc1Sc1ccc(C(=O)c2ccccc2C(=O)O)cc1[N+](=O)[O-]	none
Nc1ccccc1C(=O)N/N=C1\C2CN3CCN(C2)CC1(c1ccccc1)C3	DAX1 inh 5.0
Cc1[nH]c(=O)[nH]c(=O)c1CSCC(=O)OCC(=O)c1ccc(Br)cc1	none
N#Cc1nc(-c2cccs2)oc1NCc1ccc(Cl)cc1	HSF1 activator 62.9
COc1ccc(-c2sc3ccccc3c2C#CCCO)cc1	none
COc1cccc2c(C)cc(N3CCCCCC3)nc12	none
CS(=O)(=O)N(CC(=O)Nc1ccc(Br)cc1F)C1CCCCC1	AHR activator 55
COc1c(C=NNC(N)=O)c(OC)c(OC)c2c1CCO2	none (no result: HSF1 inh, HSF1 activator, HSP90 refold inh, AHR activator)
COC(=O)c1c(NC(=O)C2=COCCO2)sc(C)c1C	none (no result: HSP90 refold inh)
Nc1nc(-c2ccccc2)[nH]c(=O)c1N=O	DAX1 inh 4.2
Cc1ccc(F)cc1NCC(=O)Nc1ccc(Br)cc1	AHR activator 72.0
CCCC(C(=O)NCC1CCCO1)N(Cc1ccccc1)C(=O)CNS(=O)(=O)c1ccccc1 (stereo not given)	none
Cc1nnc(N/N=C/c2ccco2)n1N	HSF1 activator 56
O=C(CSc1cccc[n+]1[O-])NC1CCCCC1	none (no result: HSF1 inh, HSF1 activator, HSP90 refold inh)
COC(=O)c1[nH]c2cc(C)ccc2c1NC(=O)CN1CCN(C(=O)c2ccco2)CC1	AHR activator 67.3
CCN1C[C@@H]2[C@@H]3C(=O)N(Cc4ccccc4)C(=O)[C@@H]3[C@](CC)(C1=O)N2C(=O)c1ccc(Cl)c(Cl)c1	none (no result: HSF1 inh, HSF1 activator, HSP90 refold inh, AHR activator)
CCOC(=O)C1=NN(c2ccc(C)cc2)C2(S1)SC(C(C)=O)=C(C)N2c1ccccc1 (stereo not given)	HSF1 activator 61.8
CCn1c(C)cc(/C=C2\NC(=O)N(Cc3ccccc3)C2=O)c1C	AHR activator 70.3
COc1ccc(C)cc1NC(=O)C(OC(=O)CNC(=O)c1cc(C)cc(C)c1)c1ccccc1 (stereo not given)	AHR activator 67
Cc1ccc(-n2ncc3c(NCc4cccnc4)ncnc32)cc1C	HSF1 activator 55.3
COc1ccc(NC(=O)Nc2ccc3c(c2)C(=O)N([C@H](C)CO)C[C@H](C)[C@@H](CN(C)C(=O)Nc2ccccc2)O3)cc1	none (no result: HSF1 inh, HSF1 activator, HSP90 refold inh)
Cc1c(P(=O)(c2ccccc2)c2ccccc2)c2ccccc2n1C	none (no result: HSF1 inh, HSF1 activator, HSP90 refold inh, AHR activator, DAX1 inh)
Cc1sc2nc(CSc3nc4ccccc4s3)[nH]c(=O)c2c1C	none (no result: DAX1 inh, GAA850 FXN act)
Cc1nnc(Nc2ccc(S(N)(=O)=O)cc2)c2ccccc12	none
COc1cccc(-c2c(C(=O)N/N=C/c3ccc(C)s3)nnn2-c2nonc2N)c1	HSF1 inh -87.4
Clc1ccc(-c2csc(N3CCc4ccccc4C3)n2)cc1	AHR activator 52
C/C(CC(=O)Nc1ccc2ccccc2c1)=N\NC(=O)c1ccc(O)c(O)c1	HSF1 activator 55
Nc1ccccc1C(=O)N/N=C1/C2CN3CCN(C2)CC1(Cc1ccccc1)C3	DAX1 inh 4.5
CCOc1ccc(Nc2nc(C)cc(C)c2C#N)cc1	AHR activator 80
O=C(NCCCc1ccccc1)c1ccc([N+](=O)[O-])cc1Cl	none
COc1cccc(OC)c1C(=O)Nc1sc2c(c1C#N)CCC2	AHR activator 54
Cn1c2ccc(Br)cc2c2nnc(SCC(=O)O)nc21	AHR activator 54.0
CC(C)c1nc(C(N)=O)c2[nH]c(=O)n(-c3ccc(F)cc3)c2n1	none
N=C1SC(CC(=O)Nc2ccccc2[N+](=O)[O-])C(=O)N1c1ccccc1 (stereo not given)	none
Cc1ncsc1C(=O)N1N=C2/C(=C/c3ccccc3)CCCC2C1c1ccccc1 (stereo not given)	none
Cc1ccc2oc(C(=O)NCC3CCOCC3)c(C)c2c1	none
CCCc1nn(C)c(C(=O)Nc2ccc(C(C)(C)C)cc2)c1Cl	none
COc1ccc(S(=O)(=O)Nc2cccc3c2O[C@H](CN(C)C)[C@@H](C)CN([C@H](C)CO)C3=O)cc1	none (no result: HSF1 inh, HSF1 activator, HSP90 refold inh)
CC1=NN(C(N)=S)C(=O)C1N=Nc1ccccc1C (stereo not given)	AHR activator 57
CCCCCN1C=CC(=C2C(=O)c3ccccc3C2=O)C=C1	HSF1 inh -81.3, HSP90 refold inh 79.6
O=C(O)/C=C/C(=O)Nc1ccc(Oc2ccccc2)cc1	HSF1 inh -54
O=C(c1ccc2oc(CCc3ccccc3)nc2c1)N1CCC(O)CC1	none
Cc1[nH]c2ccccc2c1C(=O)CCl	none (no result: AHR activator)
CCc1cc2c(SC(C)C(=O)NC3CCCC3)ncnc2s1 (stereo not given)	none (no result: HSF1 inh, HSF1 activator, HSP90 refold inh)
CCc1ccc(NC(=O)Cn2cnc3sc(C)c(S(=O)(=O)N4CCOCC4)c3c2=O)cc1	none
COc1cccc(CNC(=O)CCNS(=O)(=O)c2cccc3nsnc23)c1	DAX1 inh 8.6
CN1C(=S)SC(N(O)C(=O)Nc2ccccc2)C1(C)C (stereo not given)	none
O=C(COC(=O)C1=COCCO1)Nc1cccc(Oc2ccccc2)c1	none
CCOC(=O)N1CCN(C(=O)CS(=O)(=O)c2cn(Cc3ccc(F)cc3)c3ccccc23)CC1	HSF1 activator 96 (no result: HSP90 refold inh)
O=C(/C=C/Nc1cccc([N+](=O)[O-])c1)c1ccco1	none
Cc1cnc(NC(=O)C2CCCO2)s1 (stereo not given)	none
O=C1NC(=S)CN1c1ccccc1	DAX1 inh 5.6

From PubChem
